Test results: the antibiotic and cytotoxicity screens of Wong et al. (2023)
About 3,300 (8.5%) of roughly 39,000 compounds were called active. Only a selection was taken, and actives are over-represented in it overall.

system: HepG2; assay: cytotoxicity call (relative viability < 0.9); details: 10 µM

Question: `Cc1ccc(S[C@]2(C(=O)NC(C)C)CC(=O)N(Cc3cc(C(F)(F)F)cc(C(F)(F)F)c3)[C@@H]2c2ccc(CO)cc2)cc1` was tested. Which cytotoxicity call did it give?
Answer: inactive

Question: `Cc1ccc(S(=O)(=O)NCC[C@H]2CC[C@@H](NS(=O)(=O)c3ccccc3Cl)[C@@H](CO)O2)cc1` was tested. Which cytotoxicity call did it give?
Answer: inactive

Question: Which cytotoxicity call does the source give for `CN1CCN(CCO)CC1` here?
Answer: inactive

Question: For `CC(=O)N(C)C[C@@H]1Oc2cc(C#CCN(C)C)ccc2S(=O)(=O)N([C@H](C)CO)C[C@H]1C`, which cytotoxicity call is on record?
Answer: inactive

Question: How did the cytotoxicity call turn out when `C[C@@H]1CCCCO[C@H](CN(C)S(=O)(=O)c2ccc(F)cc2)[C@H](C)CN([C@@H](C)CO)C(=O)c2cc(NS(=O)(=O)c3ccc(Cl)cc3)ccc2O1` was run?
Answer: active

Question: With `C[C@H](CO)N1C[C@H](C)[C@@H](CN(C)Cc2ccncc2)Oc2ccc(NC(=O)Nc3ccc(C(F)(F)F)cc3)cc2C1=O` as the compound, how does the cytotoxicity call read?
Answer: inactive

Question: `C[C@H](CO)N1C[C@H](C)[C@@H](CN(C)C(=O)Nc2cccc3ccccc23)Oc2ccc(NC(=O)Nc3ccc4c(c3)OCO4)cc2C1=O` was tested. Which cytotoxicity call did it give?
Answer: inactive

Question: For `C[C@@H](O)CNC(=O)C(=O)NC(C)(C)C`, which cytotoxicity call is on record?
Answer: inactive

Question: `CC(=O)c1ccc2c(c1)N(CCCN(C)C)c1ccccc1S2.O=C(O)C=CC(=O)O` was tested. Which cytotoxicity call did it give?
Answer: inactive

Question: Which cytotoxicity call does the source give for `C=CCOC(=O)[C@@H]1[C@H]2C(=O)O[C@H](c3ccccc3)[C@H](c3ccccc3)N2[C@H](c2ccc(OCCOC(=O)NCCCCCC(=O)NO)cc2)[C@]12C(=O)Nc1ccc(I)cc12` here?
Answer: inactive

Question: `CC(C)(O)[C@H]1CC[C@@](C)([C@H]2[C@@H](O)C[C@@]3(C)[C@@H]4C[C@H](O[C@@H]5O[C@H](CO)[C@@H](O)[C@H](O)[C@H]5O)[C@H]5C(C)(C)[C@@H](O[C@@H]6OC[C@@H](O)[C@H](O)[C@H]6O)CC[C@@]56C[C@@]46CC[C@]23C)O1` was tested. Which cytotoxicity call did it give?
Answer: inactive

Question: `COc1ccc(CN(C)C[C@@H]2OCCCC[C@H](C)Oc3ccc(NS(=O)(=O)c4ccc(OC)cc4)cc3C(=O)N([C@@H](C)CO)C[C@@H]2C)cc1` was tested. Which cytotoxicity call did it give?
Answer: active

Question: `COc1ccc(NC(=O)N(C)C[C@H]2Oc3ncc(C#CCN(C)C)cc3C(=O)N([C@H](C)CO)C[C@H]2C)cc1` was tested. Which cytotoxicity call did it give?
Answer: inactive

Question: Which cytotoxicity call does the source give for `COC(=O)c1cccnc1` here?
Answer: inactive

Question: Which cytotoxicity call does the source give for `C[C@H](CO)N1C[C@H](C)[C@H](CN(C)Cc2ccc(C(=O)Nc3ccccc3N)cc2)Oc2ccc(NC(=O)NC3CCCCC3)cc2CC1=O` here?
Answer: inactive

Question: `CN(C)CCCNC(=O)C[C@@H]1CC[C@H]2[C@@H](COc3ccc(NC(=O)c4cccc(F)c4)cc3C(=O)N2C)O1` was tested. Which cytotoxicity call did it give?
Answer: inactive

Question: With `C[C@H](CO)N1C[C@H](C)[C@H](CN(C)Cc2ccc(Cl)c(Cl)c2)Oc2c(NC(=O)Nc3ccccc3)cccc2C1=O` as the compound, how does the cytotoxicity call read?
Answer: inactive

Question: How did the cytotoxicity call turn out when `C[C@H](CO)N1C[C@H](C)[C@H](CN(C)Cc2ccc(C(=O)O)cc2)Oc2c(NC(=O)Nc3ccc(C(F)(F)F)cc3)cccc2C1=O` was run?
Answer: inactive

Question: For `Cc1noc(C)c1NC(=O)Nc1ccc2c(c1)CC(=O)N([C@@H](C)CO)C[C@@H](C)[C@H](CN(C)C(=O)NC(C)C)O2`, which cytotoxicity call is on record?
Answer: inactive

Question: With `COc1ccc(CN(C)C[C@@H]2OCCCC[C@H](C)Oc3ccc(NS(=O)(=O)c4ccc(F)cc4)cc3C(=O)N([C@H](C)CO)C[C@@H]2C)cc1` as the compound, how does the cytotoxicity call read?
Answer: active

Question: Which cytotoxicity call does the source give for `C[C@@H]1CCCCO[C@@H](CN(C)Cc2ccccc2)[C@H](C)CN([C@H](C)CO)C(=O)c2cc(NC(=O)c3ccccc3)ccc2O1` here?
Answer: inactive

Question: Which cytotoxicity call does the source give for `C[C@H](CO)N1C[C@H](C)[C@H](CN(C)S(C)(=O)=O)Oc2ccc(NS(C)(=O)=O)cc2CC1=O` here?
Answer: inactive

Question: How did the cytotoxicity call turn out when `COc1ccc2c3c(n(c2c1)C)[C@@H](CO)N(CC1CCOCC1)C[C@]13CN(C1)C(=O)c1cccc(c1)F` was run?
Answer: inactive

Question: With `C[C@H](CO)N1C[C@H](C)[C@@H](CN(C)S(=O)(=O)c2ccccc2)Oc2c(NS(=O)(=O)c3ccc(F)cc3)cccc2C1=O` as the compound, how does the cytotoxicity call read?
Answer: inactive

Question: How did the cytotoxicity call turn out when `COc1ccc(S(=O)(=O)N(C)C[C@H]2OCCCC[C@H](C)Oc3ccc(NC(=O)Nc4ccc(C(F)(F)F)cc4)cc3C(=O)N([C@@H](C)CO)C[C@@H]2C)cc1` was run?
Answer: inactive

Question: Which cytotoxicity call does the source give for `Cc1ccc(S(=O)(=O)Nc2ccc3c(c2)C(=O)N([C@H](C)CO)C[C@@H](C)[C@H](CN(C)C(=O)Nc2cccc4ccccc24)OCCCC[C@H](C)O3)cc1` here?
Answer: active

Question: Which cytotoxicity call does the source give for `C=C[C@](C)(O)CCC=C(C)C` here?
Answer: inactive

Question: With `C=CC(C1=CC(=O)C(OC)=CC1=O)c1ccc(O)cc1` (stereo not given) as the compound, how does the cytotoxicity call read?
Answer: active

Question: `C[C@H](CO)N1C[C@H](C)[C@H](CN(C)C)OCCCC[C@H](C)Oc2ccc(NC(=O)Nc3cccc4ccccc34)cc2C1=O` was tested. Which cytotoxicity call did it give?
Answer: inactive

Question: `COc1ccc(NC(=O)N(C)C[C@@H]2OCCCC[C@@H](C)Oc3ccc(NS(=O)(=O)c4ccc(OC)cc4)cc3C(=O)N([C@@H](C)CO)C[C@@H]2C)cc1` was tested. Which cytotoxicity call did it give?
Answer: inactive

Question: For `COc1ccc(NC(=O)Nc2ccc3c(c2)C(=O)N([C@H](C)CO)C[C@H](C)[C@H](CN(C)C(=O)Nc2ccc4c(c2)OCO4)OCCCC[C@@H](C)O3)cc1`, which cytotoxicity call is on record?
Answer: inactive

Question: Which cytotoxicity call does the source give for `Cc1ccc(S(=O)(=O)Nc2ccc3c(c2)C(=O)N([C@@H](C)CO)C[C@H](C)[C@@H](CN(C)C(=O)Nc2cccc4ccccc24)O3)cc1` here?
Answer: inactive

Question: How did the cytotoxicity call turn out when `C[C@H](CO)N1C[C@H](C)[C@@H](CN(C)C(=O)Nc2cccc3ccccc23)OCCCC[C@H](C)Oc2ccc(NC(=O)CCC(F)(F)F)cc2C1=O` was run?
Answer: active

Question: With `C[C@H]1CN([C@@H](C)CO)C(=O)c2cccc(NC(=O)Nc3ccc4c(c3)OCO4)c2O[C@@H]1CN(C)Cc1ccc(C(=O)Nc2ccccc2N)cc1` as the compound, how does the cytotoxicity call read?
Answer: inactive

Question: With `CO[C@H]1CN(C)C(=O)c2cc(NC(=O)c3ccc(F)cc3)ccc2OC[C@@H](C)N(C(=O)CN(C)C)C[C@H]1C` as the compound, how does the cytotoxicity call read?
Answer: inactive

Question: Which cytotoxicity call does the source give for `Cn1c(=O)[nH]c2nnc(-c3ccccn3)nc2c1=O` here?
Answer: inactive

Question: For `O=C1CN(c2ccccc2)C=NN1`, which cytotoxicity call is on record?
Answer: inactive

Question: With `C[C@@H]1CN([C@@H](C)CO)C(=O)c2cccc(NC(=O)C3CCCCC3)c2O[C@@H]1CN(C)C(=O)Nc1cccc2ccccc12` as the compound, how does the cytotoxicity call read?
Answer: inactive

Question: With `COc1ccccc1CNC(=O)C[C@@H]1C[C@H]2c3cc(NC(=O)Nc4ccc(C(F)(F)F)cc4)ccc3O[C@H]2[C@@H](CO)O1` as the compound, how does the cytotoxicity call read?
Answer: active

Question: `COc1ccc(C#Cc2ccc([C@@H]3[C@@H](CO)N4CCCCN(S(=O)(=O)c5cn(C)cn5)C[C@H]34)cc2)cc1` was tested. Which cytotoxicity call did it give?
Answer: inactive

Question: How did the cytotoxicity call turn out when `Cc1ccc(S(=O)(=O)N(C)C[C@@H]2Oc3ccc(NC(=O)Cn4cnnn4)cc3CC(=O)N([C@@H](C)CO)C[C@@H]2C)cc1` was run?
Answer: inactive

Question: With `COc1ccc(NC(=O)Nc2ccc3c(c2)C(=O)N([C@H](C)CO)C[C@@H](C)[C@H](CN(C)S(=O)(=O)c2ccc(C)cc2)OCCCC[C@H](C)O3)cc1` as the compound, how does the cytotoxicity call read?
Answer: active

Question: For `COc1ccc(NC(=O)Nc2ccc3c(c2)C(=O)N([C@@H](C)CO)C[C@@H](C)[C@H](CN(C)Cc2ccc(Cl)c(Cl)c2)O3)cc1`, which cytotoxicity call is on record?
Answer: inactive

Question: How did the cytotoxicity call turn out when `Cc1ccc(S(=O)(=O)N(C)C[C@@H]2Oc3ccc(NS(C)(=O)=O)cc3C(=O)N([C@H](C)CO)C[C@@H]2C)cc1` was run?
Answer: inactive

Question: How did the cytotoxicity call turn out when `C[C@@H]1CN([C@@H](C)CO)S(=O)(=O)c2ccc(-c3ccncc3)cc2O[C@@H]1CN(C)C(=O)c1cccc(F)c1` was run?
Answer: inactive

Question: For `CN1CCN(C(=O)C[C@H]2C[C@H]3c4cc(NS(=O)(=O)c5ccc(F)cc5)ccc4O[C@H]3[C@@H](CO)O2)CC1`, which cytotoxicity call is on record?
Answer: inactive

Question: `C[C@@H]1CN([C@H](C)CO)C(=O)c2cccc(NC(=O)Nc3cccc4ccccc34)c2O[C@@H]1CN(C)Cc1ccc(C(=O)Nc2ccccc2N)cc1` was tested. Which cytotoxicity call did it give?
Answer: inactive

Question: Which cytotoxicity call does the source give for `C[C@H](CO)N1C[C@H](C)[C@@H](CN(C)C(=O)NC2CCCCC2)OCCCC[C@H](C)Oc2ccc(NC(=O)NC3CCCCC3)cc2C1=O` here?
Answer: inactive

Question: `Cn1cnc(CCNC(=O)C[C@H]2CC[C@H]3[C@@H](COC[C@@H](O)CN3C(=O)Nc3ccc(C(F)(F)F)cc3)O2)c1` was tested. Which cytotoxicity call did it give?
Answer: inactive

Question: `C[C@@H]1CCCCO[C@@H](CN(C)Cc2ccc(Cl)c(Cl)c2)[C@H](C)CN([C@@H](C)CO)C(=O)c2cc(NS(C)(=O)=O)ccc2O1` was tested. Which cytotoxicity call did it give?
Answer: inactive

Question: Which cytotoxicity call does the source give for `C[C@@H]1CN([C@H](C)CO)C(=O)Cc2cc(NC(=O)Nc3ccccc3)ccc2O[C@H]1CN(C)Cc1ccc(Cl)c(Cl)c1` here?
Answer: active

Question: `Cc1noc(C)c1NC(=O)Nc1ccc2c(c1)C(=O)N([C@@H](C)CO)C[C@@H](C)[C@H](CN(C)C(=O)Nc1ccc(F)cc1)OCCCC[C@H](C)O2` was tested. Which cytotoxicity call did it give?
Answer: inactive

Question: `C[C@H]1CN([C@@H](C)CO)C(=O)Cc2cc(NS(=O)(=O)c3ccccc3)ccc2O[C@H]1CN(C)S(=O)(=O)c1cn(C)cn1` was tested. Which cytotoxicity call did it give?
Answer: inactive

Question: With `Cc1ccc(S(=O)(=O)Nc2ccc3c(c2)C(=O)N([C@H](C)CO)C[C@@H](C)[C@@H](CN(C)CC2CCCCC2)OCCCC[C@@H](C)O3)cc1` as the compound, how does the cytotoxicity call read?
Answer: active

Question: For `C[C@@H]1CN([C@H](C)CO)C(=O)c2cc(NC(=O)Nc3cccc4ccccc34)ccc2O[C@@H](C)CCCCO[C@@H]1CN(C)C(=O)NC1CCCCC1`, which cytotoxicity call is on record?
Answer: inactive

Question: `CC1=C(C(=O)OCCN(Cc2ccccc2)c2ccccc2)[C@@H](c2cccc([N+](=O)[O-])c2)C(P2(=O)OCC(C)(C)CO2)=C(C)N1.CCO.Cl` was tested. Which cytotoxicity call did it give?
Answer: inactive

Question: `COc1ccc(S(=O)(=O)Nc2ccc3c(c2)C(=O)N([C@@H](C)CO)C[C@H](C)[C@H](CN(C)C(=O)Nc2ccc(C(F)(F)F)cc2)OCCCC[C@@H](C)O3)cc1` was tested. Which cytotoxicity call did it give?
Answer: inactive

Question: For `COc1ccc(S(=O)(=O)N(C)C[C@@H]2OCCCC[C@@H](C)Oc3ccc(NC(=O)Nc4ccccc4)cc3C(=O)N([C@@H](C)CO)C[C@@H]2C)cc1`, which cytotoxicity call is on record?
Answer: inactive

Question: Which cytotoxicity call does the source give for `COc1cccc(NC(=O)N(C)C[C@H]2Oc3cc(C#Cc4ccncc4)ccc3S(=O)(=O)N([C@@H](C)CO)C[C@H]2C)c1` here?
Answer: active

Question: With `C[C@@H]1CCCCO[C@H](CN(C)Cc2ccc3c(c2)OCO3)[C@H](C)CN([C@H](C)CO)C(=O)c2cc(NC(=O)Nc3ccc4c(c3)OCO4)ccc2O1` as the compound, how does the cytotoxicity call read?
Answer: active

Question: For `C[C@@H]1CCCCO[C@@H](CN(C)C(=O)Nc2cccc3ccccc23)[C@H](C)CN([C@H](C)CO)C(=O)c2cc(NS(C)(=O)=O)ccc2O1`, which cytotoxicity call is on record?
Answer: inactive

Question: `COCCOC(=O)N1C(=O)[C@@]2(c3cc(C#CC4=CCCCC4)ccc31)[C@H](C(=O)NC[C@H](O)c1ccccc1)[C@H]1C(=O)O[C@H](c3ccccc3)[C@H](c3ccccc3)N1[C@@H]2c1ccc(O)cc1` was tested. Which cytotoxicity call did it give?
Answer: inactive

Question: With `C[C@H](CO)N1C[C@H](C)[C@@H](CN(C)Cc2ccccn2)Oc2ncc(C#Cc3cccc(F)c3)cc2C1=O` as the compound, how does the cytotoxicity call read?
Answer: inactive

Question: How did the cytotoxicity call turn out when `Cc1ccc(S(=O)(=O)Nc2ccc3c(c2)C(=O)N([C@@H](C)CO)C[C@H](C)[C@H](CN(C)C(=O)Cc2ccccc2)OCCCC[C@@H](C)O3)cc1` was run?
Answer: inactive

Question: Which cytotoxicity call does the source give for `CCOC(=O)[C@H](Cc1c[nH]c2ccccc12)NC(=O)Cn1cc(C(=O)NO)nn1` here?
Answer: inactive
